# Inconclusive results are not listed. Activity calls are given as the source filed them. Rule for the calls: active = hit-call score of the fitted dose curve at least 0.9, where 1 is the maximum; inconclusive = response in the unintended direction; inactive = score below 0.9.
# Assays:
# [1] = tested on: Thyroperoxidase (TPO), gene 54314; assay: CCTE_Simmons_AUR_rTPO: CCTE's Amplex UltraRed Assay for Thyroperoxidase (TPO) Inhibition, Simmons Lab (AID 2283662);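 for AC50: potency for loss of signal meaning inhibition of peroxidase activity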
# Outline: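 Rat thyroid microsomes (5 ug protein) were incubated with test compound (8 concentrations, 5 nM–87.5 uM final, 0.5% DMSO), 25 uM Amplex UltraRed and 300 uM H2O2 in 200 mM phosphate buffer for 30 min at 37C in the dark; fluorescence read at 544/590 nm.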
# [2] = CCTE_Simmons_CellTiterGLO_HEK293T: Viability Assessment in CCTE's Assays for Thyroperoxidase (TPO) Inhibition, Simmons Lab (AID 2283665);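 for AC50: cells exposed to compound for 24 h before readout; actives reduce ATP signal below DMSO vehicle meaning cytotoxicity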
# Outline: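 Cells were seeded overnight, then exposed to an eight-point series up to 87.5 uM final for 24 hours. CellTiter-Glo reagent was added and luminescence read after 20 min, giving ATP-based viability versus DMSO.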
smiles,measurement,setting,value
CSCCC=O,AC50,[1],43.8 µM (active)
O=C(O)CCCCCCCCC(=O)O,outcome,[1],inactive
same,outcome,[2],inactive
O=C1OC[C@H](Cc2cccc(O)c2)[C@H]1Cc1cccc(O)c1,AC50,[1],7.74 µM (active)
CCCCC(CC)COC(=O)c1ccc(O)cc1 (stereo not given),AC50,[1],44.7 µM (active)
same,AC50,[2],24.7 µM (active)
CCCCCCCCc1ccc(S(=O)(=O)O)cc1,AC50,[1],43.8 µM (active)
same,AC50,[2],83.5 µM (active)
CN(C)c1cccc(O)c1,AC50,[1],1.34 µM (active)
same,outcome,[2],inactive
Nc1ccc2cc(S(=O)(=O)O)cc(O)c2c1N=Nc1ccccc1C(F)(F)F,AC50,[1],20.2 µM (active)
same,AC50,[2],31.1 µM (active)
Cc1ccc(S(=O)(=O)Oc2ccc(N=Nc3ccc(-c4ccc(N=Nc5c(O)ccc6cc(S(=O)(=O)O)cc(S(=O)(=O)O)c56)c(C)c4)cc3C)cc2)cc1,AC50,[1],18.2 µM (active)
same,AC50,[2],18.3 µM (active)
C=C1CC[C@H](O)C/C1=C/C=C1\CCC[C@]2(C)[C@@H]([C@H](C)/C=C/[C@H](C)C(C)C)CC[C@@H]12,AC50,[1],41.3 µM (active)
same,AC50,[2],78.7 µM (active)
COc1ccccc1N=Nc1c(S(=O)(=O)O)cc2cc(S(=O)(=O)O)cc(NC(C)=O)c2c1O,AC50,[1],34.8 µM (active)
same,AC50,[2],12.2 µM (active)
CCCCCC(C=O)=Cc1ccccc1,AC50,[1],19.4 µM (active)
same,AC50,[2],88.1 µM (active)
CCOc1ccccc1O,AC50,[1],19.1 µM (active)
[O-]n1ccccc1=S.[O-]n1ccccc1=S.[Zn+2],AC50,[1],3.72 µM (active)
same,AC50,[2],2.57 µM (active)
CCCCCCCCCCCCCCN(CCO)CCO,AC50,[1],44.8 µM (active)
same,AC50,[2],21.4 µM (active)
